The campaign covered roughly 69,000 compounds. About 8,600 (12%) showed an effect of 50% or more. The sample holds strong results, similar compounds and a random draw of the others, so the mix is not that of the screen.
The compounds below were run on Plasmodium berghei (assay: Screen against P. berghei liver stage (PbLuc), transformed with Luciferase, at 10uM). Conditions: tested at 10 uM.
Assay type: functional, HepG2

SMILES | INHIBITION [%]
Cc1noc(C(C)N2CCN(c3ncnc4ccccc34)CC2)n1 (stereo not given) | 51.3
COc1ccc(CN2C[C@@H]3COC[C@@H](N4CCN(C)CC4)[C@@H]3C2)cc1 | 68.4
CCC1=NC2(CCC(C(=O)Nc3ccc(C)nc3)CC2)C(=O)N1C (stereo not given) | 64.3
CCc1ccc(C2CCCCCN2C(=O)CNC(=O)NC2CC2)o1 (stereo not given) | 68
CN(C)C(=O)c1cccn1-c1ccc2c(c1)OCCO2 | 9.16
Cc1cc(CN2CCc3c(CNc4ncccn4)cncc3C2)oc1C | 67.2
N#Cc1ccc(Cl)cc1NCC1CC1 | 47.7
Cc1ncc(CN2CCCC2c2ccc(C(=O)NCc3ccoc3)s2)s1 (stereo not given) | 37.4
CNC(=O)CS(=O)(=O)Cc1cc(Cl)c2c(c1)OCCO2 | 21.5
O=C1CCCC2(CCN(C(=O)c3ccccn3)CC2)N1 | 17.4
COc1ccccc1N1CCN(C(=O)Cn2nc(C)cc2C)CC1(C)C | 52.8
CN1CC(=O)N(c2cccc(F)c2)CC12CCN(CC1CC1)C2 (stereo not given) | 19.5
c1cncc(CN2CCc3ncnc(C4CCOC4)c3CC2)c1 (stereo not given) | 30.7
CC(C)c1csc(C2CCCN(C(=O)c3ncccn3)C2)n1 (stereo not given) | 31.9
CC(NCc1cc2cc(F)ccc2o1)c1nnc2n1CCCC2 (stereo not given) | 35
CC(C)C(=O)NS(=O)(=O)c1ccc2c(c1)N(C)CCC2 | 39.2
Cc1ccoc1C(=O)NC1CCN(C(=O)Nc2ccccn2)CC1 | -31.8
COCCO[C@H]1CCN(c2cc(OC)ncn2)[C@H]1Cc1ccncc1 | -39.2

SMILES | INHIBITION [%]
Cc1cccc(C2(O)CCN(Cc3ccccc3N3CCCC3)CC2)c1 | 61
Cn1ncnc1NCc1ccc(F)cc1 | -42.8
Cc1cnc(N2CCN(C)CC2)nc1-c1ccnn1C | 16.3
O=C(CCc1ccccc1)N1CCn2cc(CN3CCCC3)nc2C1 | 41.4
Cc1cc(N2CCOC(c3ccncn3)C2)ncn1 (stereo not given) | 26.7
O=C(c1cccnc1)N1CCC2(CC1)COCCN(c1ncccn1)C2 | 16.8
CC(C)(C)NCc1nn(Cc2ccccc2)nc1-c1ccccc1 | 45.8
O=C1NC2(Cc3ccccc31)CN(CC1CCNCC1)C2 | 26.7
CNc1cncc(C2CCCN2C(=O)Cn2c(=O)oc3ccccc32)n1 (stereo not given) | 23.4
Cc1ccccc1C(=O)N1CCOC(c2ncc(CN(C)C)[nH]2)C1 (stereo not given) | -10.4
CCOC1COC2(CCN(Cc3cccc(F)c3)CC2)C1 (stereo not given) | 31.6
COc1ncccc1CNC(=O)c1cnccn1 | -12
CCC[C@H]1CN(Cc2ccc(N(C)C)nc2)C[C@@H]1NS(=O)(=O)CC | 46.6
CCn1c(C)nnc1SCCNC(=O)c1sc(C(C)C)nc1C | -12.1
O=C(NCc1ccc(Cl)cc1)N1CCN(CC(O)C2CC2)CC1 (stereo not given) | 25.9
O=C(Nc1ccccc1CCO)c1cccc(CN2CC[C@H](O)C2)c1 | 23.9
Cc1cc2c(c(-c3cncc(C(=O)N4CCCC4)n3)c1)OC(CN)C2 (stereo not given) | 57.3

From ChEMBL document CHEMBL4513216, “Probing the Open Global Health Chemical Diversity Library for Multistage-Active Starting Points for Next-Generation Antimalarials” (ACS Infect Dis, 2020)
